The text below walks through data of PubChem BioAssay AID1986 (Sanford-Burnham Center for Chemical Genomics, 2009).

The campaign covered roughly 290,000 compounds. About 890 (0.31%) were called active. This is one part of a sample in which actives are shown more often than they occur. Cut-off read from the data, not from the text of the source: active = inhibition mostly above about 52% (no sharp cut-off); inactive = mostly below about 76%.

This test in a line: cell-free HIV fusion peptide-binding blockers – biochemical, uHTS, fluorescence dequenching, primary screen (AID 1986). Conditions: 30 min, stronger effect = higher value.
The mark [1] stands for this setting: measured here: repeat confirmation average inhibition, at 18.6 µM.

With `CCOC(=O)c1c(/N=C/C2=C(O)CCCC2=O)sc(C)c1C`, for the setting “at 20 µM”, the inhibition (in general, the change of the read-out against control, counted positive when it falls) was 52.3% (active).
`Cc1ccccc1NC(=O)CN1C(=O)S/C(=C\c2ccc(-c3cc(C(=O)O)ccc3C)o2)C1=O`: the inhibition by setting is: (at 20 µM) 69.3% (inactive); under setting [1], 19.9%.
In the case of `O=C(O)c1ccc(-n2cccc2/C=N\NC(=O)c2cc3cc(Br)ccc3o2)cc1`, where the note is “at 20 µM”, the inhibition is 50.1% (active).
Same read-out and setting: the same measure for `O=C(CCCCCCCCC(=O)N/N=C/c1ccco1)N/N=C/c1ccco1`: -2.2% (inactive); for `O=C(NC1CCc2ccccc21)c1cc(COc2c(F)cccc2F)on1` (centres undefined): 0.3% (inactive); for `CC(=O)c1ccc(NC(=O)CCCN2C(=O)/C(=C/C(C)=C/c3ccccc3)SC2=S)cc1`: 3.3% (inactive).
`CC(/C=C1\SC(=S)N(NS(=O)(=O)c2ccccc2)C1=O)=C\c1ccccc1`: the inhibition (at 20 µM) was 40.6% (inactive).
For the compound `Cc1cc(NC(=O)CCCC(=O)N(CC(=O)NC2CCCCC2)c2ccccc2)no1`, the inhibition (at 20 µM) is -0.7% (inactive).
Same read-out and setting: the value for `CN(C)/C=C/C(=O)c1ccc(S(=O)(=O)c2ccccc2)cc1` was 2.7% (inactive); that for `O=C1c2cccc3c(N4CCCCC4)ccc(c23)C(=O)N1c1ccc(O)cc1` was 146% (inactive); that for `CCOC(=O)c1ccc(NC(=O)c2ccc(CN3CCOCC3)cc2)cc1` was -0.8% (inactive).
On the same count and under the same terms, the value for `CN(C)C(=O)CSc1nnc(Cc2ccccc2)n1CC1CCCO1` (centres undefined) was -1.3% (inactive).
As for `O=c1/c(=C\c2cccn2-c2ccccc2)sc2nc3ccccc3n12`, where the note is “at 20 µM”, the inhibition was 3.1% (inactive).
Same read-out and setting: the same measure for `CCCCC[C@H](O)/C=C/[C@@H]1[C@@H](C/C=C\CCCC(=O)O)[C@H]2CO[C@@H]1C2`: 3.4% (inactive).
Consider `Cc1cc(/C=C\c2ccccc2)nc2ccccc12`, for which the inhibition (at 20 µM) was 1.2% (inactive).
Consider `Cc1cc(C)n(C(=O)c2ccc(Cl)c(F)c2F)n1`, for which the inhibition (at 20 µM) is -0.2% (inactive).
`N#CC1=C(N)C(C#N)(C#N)C2(CCC3(CC2)OCCO3)C2CC3(CC=C12)OCCO3` (centres undefined): the inhibition (at 20 µM) is 5.6% (inactive).
Turning to `CCOC(=O)c1nnn(-c2nonc2N)c1CN1CCCC1`, the inhibition (at 20 µM) is -0.2% (inactive).
Same read-out and setting: the same measure for `N#CC1=C(N)SC(N)=C(C#N)C1c1ccoc1`: 97.5% (active).
Regarding `Cc1cccc2c1N(C(=O)c1ccco1)C(C)(C)c1ssc(=S)c1-2`, where the note is “at 20 µM”, the inhibition was -4.4% (inactive).
As to `Cc1cc2nc3c(=O)n(C4CCCCC4)c(=O)[nH]c3nc2cc1N`, the inhibition (at 20 µM) was 66.8% (active).
As for `Cc1ccc(O)c(N=Cc2cc(Cc3ccccc3)cc([N+](=O)[O-])c2O)c1`, the inhibition is, setting by setting: (at 20 µM) 58% (inactive); under setting [1], 14.2%.
Consider `COc1ccc(CN(CC(=O)NC2CCCC2)C(=O)CN2C(=O)COc3ccccc32)cc1`, for which, under “at 20 µM”, the inhibition was 0.4% (inactive).
The same measure, in the same setting: the same measure for `Oc1cccc(C=Nc2cccc3ccccc23)c1O`: 36.3% (inactive); for `O=C(NCc1ccco1)C12CN(Cc3ccccc3)CC1C(c1cccc([N+](=O)[O-])c1)=NO2` (centres undefined): 0.7% (inactive); for `Cc1cc(C(F)F)n2ncc(C(=O)NC3CCCCCC3)c2n1`: 3.7% (inactive).
For `NC(=O)c1c(NC(=O)C2COc3ccccc3O2)sc2c1CCN(Cc1ccccc1)C2` (centres undefined), the inhibition is 103% (active) (at 20 µM) and 54% under setting [1].
As for `COc1ccccc1NC(=O)c1nn(-c2ccc(F)c(F)c2)ccc1=O`, for the setting “at 20 µM”, the inhibition is -0.5% (inactive).
Still for that read-out and setting: the same measure for `CN(C)[C@@H]1C(=O)C(C(=O)NCN2CCCC2)=C(O)[C@@]2(O)C(=O)C3=C(O)c4c(O)cccc4[C@@](C)(O)C3CC12` (some centres undefined): 55.1% (active).
For `Cn1c(CCN2CCCCC2)nc2cc(NC(=O)NC3CCCCC3)ccc21`, the inhibition runs as follows: (at 20 µM) 53.5% (inactive); under setting [1], 1.9%.
As to `CN(C)c1ccc(/C=C2\CCC/C(=C\c3ccccc3)C2=O)cc1`, the inhibition was 80.8% (active) (at 20 µM) and 70.4% under setting [1].
As for `COc1cc2c(cc1OC)CN(C(=O)c1sc(-c3cnccn3)nc1C)CC2`, under “at 20 µM”, the inhibition is 0.1% (inactive).
Regarding `O=C(O)C1Nc2c(C(F)(F)F)ccc(Cl)c2C2C=CCC12` (centres undefined), the inhibition (at 20 µM) was 37.7% (inactive).
For the compound `COC(=O)c1nnn(-c2ccccc2)c1N`, where the note is “at 20 µM”, the inhibition is -4.4% (inactive).
For the compound `CCCCC1=CC2=CC(=O)C(C)(OC(=O)C3CCCC3)C(=O)C2=CO1` (centres undefined), the inhibition (at 20 µM) was 68.3% (active).
Take `COc1ccc(S(=O)(=O)Nc2cccc(S(=O)(=O)N3CCCCCC3)c2)cc1`: under “at 20 µM”, the inhibition is 2.5% (inactive).
For `COc1cc(COCC(O)CN2CCOCC2)cc(OC)c1OC` (centres undefined), the inhibition (at 20 µM) is -2.1% (inactive).
Consider `O=C1OC(c2ccco2)=N/C1=C\c1ccc(-c2cccc(C(F)(F)F)c2)o1`, for which the inhibition was 55.6% (active) (at 20 µM) and 164% under setting [1].
As to `C=CCn1c(C)c(/C=C/c2cc[n+](C)cc2)c2ccccc21`, the inhibition by setting is: (at 20 µM) 103% (active); under setting [1], 81%.
For `CC1C/C(=C/c2ccncc2)C(=O)/C(=C/c2ccncc2)C1` (centres undefined), the inhibition (at 20 µM) is 1.9% (inactive).
Turning to `COc1ccc(NC(=O)/C(C#N)=C\C=C\c2ccco2)cc1`, the inhibition is, setting by setting: (at 20 µM) 73.2% (inactive); under setting [1], -0.6%.
Consider `Nc1c(C(=O)N/N=C/c2ccc(F)cc2)oc2nc(-c3ccccc3)cc(-c3ccco3)c12`, for which, under “at 20 µM”, the inhibition was 44.8% (inactive).
Same read-out and setting: the same measure for `COc1cc(C(C)=O)ccc1COc1ccc(C(=O)O)cc1OC`: 2.1% (inactive).
As to `CCN1CCN(Cc2c(O)ccc3c2O/C(=C\c2ccc(C)cc2)C3=O)CC1`, the inhibition (at 20 µM) was 40.1% (inactive).
On to `CCc1nnc(NC(=O)c2ccc(OCc3c(C)noc3C)c(OC)c2)s1`, for which the inhibition (at 20 µM) is 0.8% (inactive).
Take `Cc1ccccc1N=Cc1cccc(O)c1O`: for the setting “at 20 µM”, the inhibition was 64.9% (active).
